Source: PubChem BioAssay AID463190 (Sanford-Burnham Center for Chemical Genomics, 2010)
The whole screen tested about 330,000 compounds, of which about 7,300 (2.2%) were called active.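 How the source made its calls: active means inhibition of at least 40%; inactive means the rest.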 The full list was thinned out, with actives kept by preference.

Assay: growth inhibition of tim10-1 ts yeast – luminescence, uHTS, primary screen (AID 463190);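 further: mutant grown at 25 °C; 0% = DMSO wells with yeast and 100% = wells holding no yeast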
Conditions: S. cerevisiae tim10-1 ts strain growth, BacTiter-Glo, 24 h; at 20 µM; active compounds read high

Row | Compound | inhibition
1 | CCCCCCCCCCCCCCCC(=O)OC/C=C(C)/C=C/C=C(C)/C=C/C1=C(C)CCCC1(C)C | 40.7% (active)
2 | COC(=O)c1cc2c(ccn2C)n1C | -6.2% (inactive)
3 | CCCn1nc(C(=O)NNC(=O)CCOc2ccccc2OCC)c2ccccc2c1=O | 17.6% (inactive)
4 | COc1ccccc1N1CCN(C(=O)c2cc(=O)c3cc(C)ccc3o2)CC1 | 36.5% (inactive)
5 | Cc1cc(C)c([N+](=O)[O-])cc1-c1ccc(/C=N/NC(=O)c2nonc2N)o1 | -16.4% (inactive)
6 | O=C(NCc1ccccc1Cl)c1csc2c1CCCCC2 | 12.3% (inactive)
7 | CCOC(=O)/C(N=Nc1cc(C(=O)O)cc(C(=O)O)c1)=C(\O)CCl | 11% (inactive)
8 | Cc1ccc(/C=N/NC(=O)CN2CCN(Cc3ccccc3)CC2)s1 | -3.89% (inactive)
9 | Cc1nn(-c2ccccc2)c(Cl)c1/C=C/C(=O)c1ccc(O)cc1 | 0.354% (inactive)
10 | COCC1CCN(C(=O)C2CCC(=O)N(CC3CCCCC3)C2)CC1 (configuration not stated) | -9.11% (inactive)
11 | COc1ccc(C(=O)OCC(=O)c2cc(C)n(CC3CCCO3)c2C)cc1[N+](=O)[O-] (configuration not stated) | 44.5% (active)
12 | Cc1ccc(NC(=O)NC(=O)N(C2CCCCC2)S(=O)(=O)c2ccccc2)cc1 | 13.6% (inactive)
13 | CS(=O)(=O)c1sc2nc(-c3ccccc3)cc(-c3ccccc3)c2c1N | 49.2% (active)
14 | CN1CCN(C(=O)CCc2ncc(C(F)(F)F)cc2Cl)CC1 | -4.04% (inactive)
15 | CC1=CC(C)(C)Nc2ccc(OC(=O)C(Cc3ccccc3)N3C(=O)C4CCCCC4C3=O)cc21 (configuration not stated) | 25.9% (inactive)
16 | CC(=O)NS(=O)(=O)c1ccc2c(c1)Cc1cc(S(=O)(=O)NC(C)=O)ccc1-2 | -1.53% (inactive)
17 | O=C(NC(Cc1ccc(O)cc1)C(=O)O)/C(=C/c1ccccc1)NC(=O)c1ccccc1 (configuration not stated) | -12.7% (inactive)
18 | CNC(=O)C1CC(=O)N(Cc2ccc3c(c2)OCO3)C(=Nc2ccc(F)cc2)S1 (configuration not stated) | -3.7% (inactive)
19 | Cc1cc(N2C(=O)c3ccc(C(=O)NCc4ccccc4)cc3C2=O)no1 | 11.1% (inactive)
20 | CCOc1ccccc1NC(=O)Cn1nnc(C(=O)NCc2cccs2)c1N | 10.5% (inactive)
21 | COc1cc(Cl)c(C)cc1NC(=O)CSc1nnc(-c2cccnc2)n1Cc1ccco1 | 22.4% (inactive)
22 | CN(Cc1c(F)cccc1Cl)S(=O)(=O)c1cccs1 | -0.379% (inactive)
23 | O=c1c(-c2ccc3c(c2)OCCO3)c(C(F)(F)F)oc2cc(O)cc(O)c12 | 44% (active)
24 | COC(=O)c1ccc(CNC(=O)C2CCC(=O)N(Cc3cccc(F)c3)C2)cc1 (configuration not stated) | -22.8% (inactive)
25 | CC(C)(C)c1ccc(C(=O)NCc2nnc(SCC(=O)N3CCCc4ccccc43)n2-c2ccccc2)cc1 | 1.45% (inactive)
26 | CCCc1cc(-c2nc(-c3ccc(C)cc3)cs2)ccn1 | 42.5% (active)
27 | O=C(NC1CCCC1)c1cc(-c2ccccc2)on1 | -21.5% (inactive)
